In general, cell viability refers to a read-out of living cells in per cent, often relative to untreated cells.

In this assay the test system is OCI-AML2. In words: cell viability relative to vehicle control; higher = less cytotoxic. The following applies: 10 µM; SRSF2 genotype: wt/wt. In outline:
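Screening covered the Selleck bioactive, kinase and epigenetic probe libraries, less identity-inconsistent compounds, on CRISPR-edited mutant clones and isogenic wild-type clones of four leukaemia lines. Cells, at 2000 per well in 50 µL medium, received a single 10 µM acoustically dispensed dose. After 48 h the supernatant was removed and CellTiter-Glo luminescence was read. Viability was analysed in Genedata Screener as percent of the on-plate vehicle control.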
On to `COc1ccc2c(c1)c(CC(=O)OCC(=O)O)c(C)n2C(=O)c1ccc(Cl)cc1` [Acemetacin (Emflex)], for which the cell viability worked out at 104%. Turning to `CC(c1cc2ccccc2s1)N(O)C(N)=O` (configuration not stated) [Zileuton], the cell viability was 97.4%. `COc1ccc(C(=O)CC(=O)c2ccc(C(C)(C)C)cc2)cc1` [Avobenzone (Parsol 1789)]: the cell viability was found to be 76.8%. As for `CNC(=O)[C@H](Cc1ccccc1)NC(=O)[C@H](CC(C)C)[C@H](CSc1cccs1)C(=O)NO` [Batimastat (BB-94)], the cell viability came out at 114%. In the case of `Nc1ncnc2c1c(-c1cccc(OCc3ccccc3)c1)cn2C1CC(CN2CCCC2)C1` (configuration not stated), the cell viability amounted to 41.8%. For `C=C1C[C@@]23CC[C@H]4[C@@](C)(CCC[C@@]4(C)C(=O)O)[C@@H]2CC[C@@H]1C3` [Kaurenoic acid], the cell viability came to 106%. Consider `CC(C)[C@H](NC(=O)[C@H](CC(=O)O)NC(=O)[C@H](CCCCN)NC(=O)[C@@H](N)CCCN=C(N)N)C(=O)N[C@@H](Cc1ccc(O)cc1)C(=O)O` [Thymopentin], for which the cell viability was 89.5%.

As to `C=CC(=O)Nc1cccc(Nc2nc(Nc3ccc(NC4CN(CCF)C4)cc3OC)ncc2C(F)(F)F)c1`, the cell viability amounted to 17.9%. To `CC1(C)O[C@@H]2[C@@H](CO[C@@]3(COS(N)(=O)=O)OC(C)(C)O[C@@H]23)O1` [Topiramate] belongs 113%; to `O=S(=O)(NCCSSCCNS(=O)(=O)c1cc(Cl)ccc1Cl)c1cc(Cl)ccc1Cl`, 52.5%.

For the compound `COC(=O)CCC(C)C1CCC2C3C(O)CC4CC(O)CCC4(C)C3CC(O)C12C` (configuration not stated) [Methyl Cholate], the cell viability was found to be 81.8%. As for `COc1ccc(C2=NC(c3ccc(Cl)cc3)C(c3ccc(Cl)cc3)N2C(=O)N2CCNC(=O)C2)c(OC(C)C)c1` (configuration not stated) [Nutlin-3b], the cell viability was determined as 89.8%.

These data come from the supplement of paper PMC10981050.
